Laboratory results from the supplement of paper PMC10849652.
About 7,900 targets were measured; listed, in parts, are those with a hit and a random draw of the rest. About 0.6% of all pairs of compound and target were hits.

Assays:
Experiment in all cases: log2 fold change, soluble protein after heating vs DMSO (PISA); higher = thermal stabilisation; K562 cells, 10 uM, 30 min; active = over 0.2 and 3.5 SD of the protein, either way, in both replicates (recomputed)
[1] = compound: CC[C@@H]1C(=O)N(C)c2cnc(Nc3ccc(C(=O)N[C@H]4CC[C@H](N5CCN(CC6CC6)CC5)CC4)cc3OC)nc2N1C(C)C [volasertib]
Summary of the method: (§1)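 K562 cells at 2×10^6 cells/mL were exposed to 10 μM compound for 30 min, then aliquots were heated for 3 min across 48°C-58°C, pooled, and extracted in PBS containing 0.5% NP-40 at 4°C. The supernatant after 21,000xg for 90 min was taken as soluble protein and measured by TMTpro 16plex LC-MS/MS with channel sums equalised. Thermal stability is reported relative to control samples, with values from duplicates. Fold changes are given on a log2 scale.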

[2] = compound: CC[C@H](C)[C@@H](C(=O)N[C@@H]([C@@H](C)O)C(=O)N[C@@H](CC(C)C)C(=O)[C@]1(CO1)C)NC(=O)[C@H]([C@@H](C)CC)N(C)C(=O)C [epoxomicin]
Summary of the method: as §1

[3] = compound: CCn1c(C(=O)N(C2CC2)C2CC2)cc2c3c(ncn3C)c(Nc3cc(C)n(C)n3)nc21
Summary of the method: as §1

[4] = compound: CN(C)CC(=O)Nc1ccc2[nH]c(=O)c3ccccc3c2c1
Summary of the method: as §1

[5] = compound: CN(CCOC1=CC=C(C=C1)C[C@H]2C(=O)NC(=O)S2)C3=CC=CC=N3 (racemic) [rosiglitazone]
Summary of the method: as §1

[6] = compound: CN1CCN(c2nc(C3=C(c4c[nH]c5ccccc45)C(=O)NC3=O)c3ccccc3n2)CC1 [sotrastaurin]
Summary of the method: as §1

[7] = compound: CNC(=O)C1=CC=CC=C1NC2=NC(=NC=C2Cl)NC3=C(C=C(C=C3)N4CCOCC4)OC
Summary of the method: as §1

[8] = compound: CNC(=O)c1ccc(Nc2ncc(C(F)(F)F)c(NCc3nccnc3N(C)S(C)(=O)=O)n2)cc1 [defactinib]
Summary of the method: as §1

[9] = compound: COC(=O)[C@H](CCSC)NC(=O)C1=C(C=C(C=C1)NC[C@H](CS)N)C2=CC=CC=C2
Summary of the method: as §1

[10] = compound: CC[C@H](C)N1C=C(C2=C(C=C(C=C21)C3=CN=C(C=C3)N4CCNCC4)C(=O)NCC5=C(C=C(NC5=O)C)C)C
Summary of the method: as §1

[11] = compound: CCn1cc(-c2ccnc3[nH]c(-c4cccc(CN(C)C)c4)cc23)c(-c2ccc(NC(=O)N(C)C)cc2)n1
Summary of the method: as §1

[12] = compound: CN1CCC(CNc2ccc3ncc(-c4cccc(OC(F)(F)F)c4)n3n2)CC1
Summary of the method: as §1

[13] = compound: CN1CCc2c(c3ccccc3n2Cc2ccc(C(=O)NO)cc2)C1 [Tubastatin A]
Summary of the method: as §1

[14] = compound: CN1C2=C(C3=C1C(=O)N(N=C3)CC4=CC(=CC=C4)N)SC(=C2)S(=O)C
Summary of the method: as §1

[15] = compound: CN1CCN(CCOc2cc(OC3CCOCC3)c3c(Nc4c(Cl)ccc5c4OCO5)ncnc3c2)CC1 [saracatinib]
Summary of the method: as §1

[16] = compound: CN1CC[C@H](c2c(O)cc(O)c3c(=O)cc(-c4ccccc4Cl)oc23)[C@H](O)C1 [alvocidib]
Summary of the method: as §1

[17] = compound: CNc1nc(-c2ccc3c(N)n[nH]c3c2)cc(N2C[C@@H](C(=O)NC3CCCCC3)CC[C@H]2C)n1
Summary of the method: as §1

[18] = compound: CC[C@@H]1C(=O)N(C)c2cnc(Nc3ccc(C(=O)NC4CCN(C)CC4)cc3OC)nc2N1C1CCCC1
Summary of the method: as §1

[19] = compound: CNCc1ccc(-c2[nH]c3cc(F)cc4c3c2CCNC4=O)cc1 [rucaparib]
Summary of the method: as §1

[20] = compound: COC(=O)N[C@@H](C)CNc1nccc(-c2cn(C(C)C)nc2-c2cc(Cl)cc(NS(C)(=O)=O)c2F)n1 [encorafenib]
Summary of the method: as §1

Measured: log2 fold change

AIF1 (UniProt P55008)
UniProt P55008, sequence (P55008 whole entry, looked up): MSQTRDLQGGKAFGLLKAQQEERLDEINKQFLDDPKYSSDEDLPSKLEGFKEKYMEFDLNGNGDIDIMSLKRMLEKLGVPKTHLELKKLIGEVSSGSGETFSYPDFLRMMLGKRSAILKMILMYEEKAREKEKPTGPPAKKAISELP
inactive: [1] 0.047 | [3] 0.078 | [4] 0.01 | [5] -0.045 | [6] 0.025 | [7] 0.15 | [8] 0.032 | [9] -0.046
active: [2] -0.727

ACTR3B (UniProt Q9P1U1)
inactive: [1] -0.063 | [10] 0.261 | [3] 0.038 | [11] -0.047 | [4] -0.05 | [12] 0.048 | [13] -0.01 | [7] -0.004 | [8] 0.037 | [9] -0.01

ATF7 isoform 6 (UniProt P17544)
UniProt P17544, sequence (P17544 whole entry, looked up): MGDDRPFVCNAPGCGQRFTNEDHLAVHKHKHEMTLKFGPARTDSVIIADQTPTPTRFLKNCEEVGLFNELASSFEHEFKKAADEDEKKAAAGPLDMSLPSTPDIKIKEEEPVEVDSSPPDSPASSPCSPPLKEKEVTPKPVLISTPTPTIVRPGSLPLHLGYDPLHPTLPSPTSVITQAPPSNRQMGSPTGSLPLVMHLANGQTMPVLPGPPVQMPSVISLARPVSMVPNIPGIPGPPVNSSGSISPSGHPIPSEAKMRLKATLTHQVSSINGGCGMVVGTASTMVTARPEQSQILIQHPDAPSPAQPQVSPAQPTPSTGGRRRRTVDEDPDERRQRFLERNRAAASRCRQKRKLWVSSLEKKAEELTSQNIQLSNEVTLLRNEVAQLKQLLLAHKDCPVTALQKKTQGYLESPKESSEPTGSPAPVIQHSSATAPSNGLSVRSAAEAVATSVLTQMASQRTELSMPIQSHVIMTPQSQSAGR
inactive: [1] -0.014 | [10] 0.041 | [2] -0.028 | [3] 0.007 | [4] 0.03 | [5] -0.011 | [14] -0.06 | [6] -0.105 | [16] 0.026 | [13] -0.088 | [7] -0.096 | [8] 0.063 | [17] 0.034 | [9] -0.037
active: [15] 0.477

AP2M1 (UniProt C9JTK4)
inactive: [18] 0.03 | [10] -0.051 | [2] 0.027 | [4] -0.243 | [5] -0.016 | [14] -0.049 | [15] -0.109 | [6] 0.055 | [16] 0.203 | [13] -0.045 | [8] -0.053 | [19] 0.07 | [17] -0.019 | [20] -0.048 | [9] 0.193

BSCL2 isoform 4 (UniProt Q96G97)
inactive: [1] 0.072 | [10] 0.093 | [2] -0.05 | [3] -0.004 | [11] 0 | [4] -0.006 | [5] -0.001 | [14] -0.005 | [12] -0.057 | [15] -0.019 | [16] -0.164 | [13] 0.03 | [7] -0.025 | [8] -0.113 | [17] -0.122 | [9] -0.071

AP2S1 (UniProt M0QZ21)
inactive: [13] 0.335

ANGEL1 (UniProt Q9UNK9)
inactive: [4] 0.038 | [5] -0.008 | [13] 0.089 | [8] -0.076 | [9] 0.095

ALDH2 isoform 2 (UniProt P05091)
inactive: [18] 0.183 | [1] 0.033 | [2] -0.176 | [11] -0.014 | [4] -0.015 | [5] 0.19 | [12] -0.072 | [6] 0.161 | [13] 0.005 | [8] 0.06 | [19] -0.255 | [20] 0.097 | [9] -0.003

ABCA4 (UniProt P78363)
inactive: [18] 0.117 | [10] -0.202 | [2] -0.046 | [3] -0.172 | [11] -0.163 | [5] 0.015 | [12] -0.087 | [6] -0.249 | [16] 0.277 | [13] 0.246 | [7] -0.152 | [19] 0.006 | [20] 0.006

BAIAP2 isoform 4 (UniProt Q9UQB8)
inactive: [6] 0.147 | [16] -0.034 | [13] 0.288

ACSL6 isoform 1 (UniProt Q9UKU0)
active: [12] -0.459
inactive: [10] 0.08 | [2] -0.159 | [3] 0.01 | [11] -0.014 | [4] 0.149 | [5] -0.069 | [14] -0.226 | [15] -0.041 | [6] 0.177 | [13] -0.076 | [7] -0.048 | [8] 0.155 | [17] -0.007 | [9] 0.021

BRMS1 (UniProt Q9HCU9)
UniProt Q9HCU9, sequence (Q9HCU9 whole entry, looked up): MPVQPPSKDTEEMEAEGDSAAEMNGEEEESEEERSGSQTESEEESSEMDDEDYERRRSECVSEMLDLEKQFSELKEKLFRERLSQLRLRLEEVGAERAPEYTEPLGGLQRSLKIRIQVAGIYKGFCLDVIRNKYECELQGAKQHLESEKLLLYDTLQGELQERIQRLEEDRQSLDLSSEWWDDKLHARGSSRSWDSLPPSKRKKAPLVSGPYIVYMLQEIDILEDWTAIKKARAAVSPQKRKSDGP
inactive: [18] -0.034 | [2] -0.018 | [11] 0.144 | [14] -0.092 | [12] -0.124 | [15] -0.185 | [13] 0.001 | [19] -0.017 | [17] 0.007 | [20] 0.106

ADD2 isoform 9 (UniProt P35612)
UniProt P35612, sequence (P35612 whole entry, looked up): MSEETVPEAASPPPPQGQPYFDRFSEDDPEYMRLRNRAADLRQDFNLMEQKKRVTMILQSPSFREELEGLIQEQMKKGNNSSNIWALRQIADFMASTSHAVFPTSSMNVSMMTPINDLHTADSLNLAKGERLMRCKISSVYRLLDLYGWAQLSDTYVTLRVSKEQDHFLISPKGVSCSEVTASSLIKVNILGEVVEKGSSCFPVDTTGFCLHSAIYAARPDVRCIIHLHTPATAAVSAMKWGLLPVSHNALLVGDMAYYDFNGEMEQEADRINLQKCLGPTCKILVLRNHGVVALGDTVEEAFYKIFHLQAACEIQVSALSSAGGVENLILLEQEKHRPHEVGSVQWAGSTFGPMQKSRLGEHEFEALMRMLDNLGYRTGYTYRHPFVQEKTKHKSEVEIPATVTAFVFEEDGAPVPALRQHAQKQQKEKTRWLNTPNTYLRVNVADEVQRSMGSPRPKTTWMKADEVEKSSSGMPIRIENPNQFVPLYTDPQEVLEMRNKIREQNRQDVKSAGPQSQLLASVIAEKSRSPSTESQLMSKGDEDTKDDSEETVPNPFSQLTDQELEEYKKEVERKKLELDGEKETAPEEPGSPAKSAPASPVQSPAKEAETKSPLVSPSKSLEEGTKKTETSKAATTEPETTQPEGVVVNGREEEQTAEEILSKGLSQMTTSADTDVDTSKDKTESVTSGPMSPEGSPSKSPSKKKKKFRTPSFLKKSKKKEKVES
inactive: [1] -0.1 | [5] 0.196 | [6] -0.122

AKNA (UniProt Q7Z591)
UniProt Q7Z591, sequence (Q7Z591 whole entry, looked up): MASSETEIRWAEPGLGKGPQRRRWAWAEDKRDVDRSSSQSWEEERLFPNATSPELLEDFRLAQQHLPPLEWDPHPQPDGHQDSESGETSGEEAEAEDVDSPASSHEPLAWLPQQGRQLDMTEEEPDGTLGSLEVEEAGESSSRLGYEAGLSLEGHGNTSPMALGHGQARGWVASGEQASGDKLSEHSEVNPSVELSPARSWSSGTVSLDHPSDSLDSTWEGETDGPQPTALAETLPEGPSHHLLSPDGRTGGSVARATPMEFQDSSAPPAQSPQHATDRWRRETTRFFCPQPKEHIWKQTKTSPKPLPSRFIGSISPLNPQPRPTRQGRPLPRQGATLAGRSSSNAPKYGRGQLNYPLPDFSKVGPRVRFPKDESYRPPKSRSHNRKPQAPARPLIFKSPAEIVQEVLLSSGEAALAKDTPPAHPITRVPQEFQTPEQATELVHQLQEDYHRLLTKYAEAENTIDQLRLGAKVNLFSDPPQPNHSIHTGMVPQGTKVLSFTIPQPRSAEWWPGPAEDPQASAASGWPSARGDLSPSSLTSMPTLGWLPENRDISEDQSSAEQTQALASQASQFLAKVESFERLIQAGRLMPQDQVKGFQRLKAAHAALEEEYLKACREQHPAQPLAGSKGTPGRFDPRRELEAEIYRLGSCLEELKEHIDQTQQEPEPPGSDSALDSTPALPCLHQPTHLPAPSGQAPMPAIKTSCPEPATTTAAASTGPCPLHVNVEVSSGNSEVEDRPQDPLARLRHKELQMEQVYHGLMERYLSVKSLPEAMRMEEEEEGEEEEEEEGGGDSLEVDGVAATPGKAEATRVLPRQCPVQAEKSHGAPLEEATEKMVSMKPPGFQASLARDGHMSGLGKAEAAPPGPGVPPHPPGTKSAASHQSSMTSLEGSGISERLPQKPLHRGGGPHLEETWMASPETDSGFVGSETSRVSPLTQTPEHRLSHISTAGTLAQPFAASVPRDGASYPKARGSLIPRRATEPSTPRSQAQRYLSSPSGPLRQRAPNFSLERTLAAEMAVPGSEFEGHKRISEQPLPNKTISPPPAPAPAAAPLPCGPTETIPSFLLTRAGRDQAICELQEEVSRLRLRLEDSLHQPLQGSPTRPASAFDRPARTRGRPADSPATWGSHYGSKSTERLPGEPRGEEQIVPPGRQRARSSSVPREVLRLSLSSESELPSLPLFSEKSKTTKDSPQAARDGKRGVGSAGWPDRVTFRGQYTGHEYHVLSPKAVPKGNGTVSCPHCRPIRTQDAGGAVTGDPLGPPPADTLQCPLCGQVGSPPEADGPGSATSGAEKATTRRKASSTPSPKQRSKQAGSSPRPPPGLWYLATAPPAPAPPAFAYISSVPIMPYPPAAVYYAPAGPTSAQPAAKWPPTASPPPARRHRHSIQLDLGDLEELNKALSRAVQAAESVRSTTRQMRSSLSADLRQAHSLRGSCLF
inactive: [1] 0.015 | [3] 0.054 | [6] -0.017 | [16] -0.066 | [7] -0.074

ARFIP1 isoform 2 (UniProt P53367)
inactive: [1] -0.134 | [10] 0.071 | [2] -0.004 | [3] -0.102 | [11] 0.259 | [5] 0.088 | [14] -0.124 | [15] 0.026 | [6] -0.041 | [7] -0.268 | [17] 0.279
active: [12] -0.512

ADAM15 (UniProt Q13444)
UniProt Q13444, sequence (Q13444 whole entry, looked up): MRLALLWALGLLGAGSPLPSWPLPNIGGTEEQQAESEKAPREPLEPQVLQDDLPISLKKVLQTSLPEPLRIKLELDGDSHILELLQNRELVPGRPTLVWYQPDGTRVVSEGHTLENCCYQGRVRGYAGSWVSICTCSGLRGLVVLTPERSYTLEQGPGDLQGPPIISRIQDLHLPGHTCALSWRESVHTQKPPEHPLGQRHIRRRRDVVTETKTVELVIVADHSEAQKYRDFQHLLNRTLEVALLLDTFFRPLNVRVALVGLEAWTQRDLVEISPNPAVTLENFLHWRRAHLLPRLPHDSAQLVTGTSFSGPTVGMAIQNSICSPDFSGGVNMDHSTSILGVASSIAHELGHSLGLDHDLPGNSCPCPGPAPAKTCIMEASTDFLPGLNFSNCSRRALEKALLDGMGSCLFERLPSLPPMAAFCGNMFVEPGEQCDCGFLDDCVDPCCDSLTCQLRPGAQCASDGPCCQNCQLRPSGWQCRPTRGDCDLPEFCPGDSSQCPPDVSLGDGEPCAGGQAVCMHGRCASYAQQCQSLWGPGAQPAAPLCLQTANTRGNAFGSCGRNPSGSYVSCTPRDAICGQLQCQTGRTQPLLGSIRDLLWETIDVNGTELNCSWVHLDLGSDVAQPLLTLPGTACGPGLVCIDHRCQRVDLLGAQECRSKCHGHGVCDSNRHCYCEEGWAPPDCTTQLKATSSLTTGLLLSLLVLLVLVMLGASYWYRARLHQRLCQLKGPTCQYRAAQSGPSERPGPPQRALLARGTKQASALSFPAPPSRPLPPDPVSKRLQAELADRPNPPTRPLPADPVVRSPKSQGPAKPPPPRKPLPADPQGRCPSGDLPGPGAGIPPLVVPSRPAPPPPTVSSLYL
inactive: [1] -0.103 | [10] -0.02 | [2] 0.034 | [3] -0.177 | [11] -0.001 | [4] 0.066 | [5] -0.099 | [14] -0.028 | [12] -0.016 | [15] -0.241 | [6] -0.034 | [16] -0.091 | [13] 0.065 | [7] -0.211 | [8] -0.04 | [17] 0.073 | [9] 0.056

ADD3 isoform 2 (UniProt Q9UEY8)
inactive: [18] 0.021 | [1] -0.037 | [2] -0.022 | [11] 0.066 | [4] 0.036 | [14] -0.093 | [12] -0.128 | [15] -0.112 | [6] 0.014 | [16] -0.166 | [13] 0.058 | [8] -0.025 | [19] -0.036 | [17] -0.172 | [20] -0.166 | [9] -0.025

ATP6V0A1 (UniProt Q93050)
inactive: [5] -0.082

ADAMTS5 (UniProt Q9UNA0)
UniProt Q9UNA0, sequence (Q9UNA0 whole entry, looked up): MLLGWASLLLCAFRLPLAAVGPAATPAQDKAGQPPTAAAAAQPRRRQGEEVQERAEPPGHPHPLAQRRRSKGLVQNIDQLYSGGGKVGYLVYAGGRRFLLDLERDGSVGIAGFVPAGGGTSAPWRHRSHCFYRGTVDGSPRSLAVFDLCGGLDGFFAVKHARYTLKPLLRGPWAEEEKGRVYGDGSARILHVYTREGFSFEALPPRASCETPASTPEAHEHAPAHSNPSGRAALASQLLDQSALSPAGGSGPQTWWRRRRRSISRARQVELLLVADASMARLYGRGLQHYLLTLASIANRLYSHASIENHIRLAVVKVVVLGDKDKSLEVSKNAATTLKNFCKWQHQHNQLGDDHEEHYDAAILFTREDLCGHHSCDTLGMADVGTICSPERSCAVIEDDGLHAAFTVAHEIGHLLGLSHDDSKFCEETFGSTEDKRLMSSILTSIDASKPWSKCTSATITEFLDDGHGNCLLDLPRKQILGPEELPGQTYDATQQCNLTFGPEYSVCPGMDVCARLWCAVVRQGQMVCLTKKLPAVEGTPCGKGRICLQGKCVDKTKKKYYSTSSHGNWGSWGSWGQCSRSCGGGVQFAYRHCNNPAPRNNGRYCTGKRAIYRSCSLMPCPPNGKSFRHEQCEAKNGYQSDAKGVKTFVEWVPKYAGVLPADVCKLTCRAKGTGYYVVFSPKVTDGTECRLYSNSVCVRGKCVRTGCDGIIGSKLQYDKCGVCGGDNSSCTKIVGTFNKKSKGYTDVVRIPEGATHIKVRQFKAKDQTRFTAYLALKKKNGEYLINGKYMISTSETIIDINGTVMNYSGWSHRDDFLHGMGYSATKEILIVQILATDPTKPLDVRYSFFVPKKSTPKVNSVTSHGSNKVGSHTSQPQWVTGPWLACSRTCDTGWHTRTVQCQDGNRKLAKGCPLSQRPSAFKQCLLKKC
inactive: [18] 0.011 | [10] -0.211 | [3] -0.092 | [11] -0.16 | [4] 0.045 | [5] -0.035 | [14] -0.018 | [12] -0.039 | [15] -0.107 | [6] -0.004 | [16] 0.007 | [13] 0.222 | [7] -0.13 | [8] -0.021 | [19] -0.04 | [17] -0.048 | [20] -0.136 | [9] 0.028

ADD1 isoform 4 (UniProt P35611)
inactive: [2] -0.431 | [11] -0.001 | [5] -0.077 | [12] 0.086 | [16] 0.087

BDH2 (UniProt Q9BUT1)
inactive: [1] -0.126 | [3] 0 | [11] 0.005 | [4] 0.367 | [5] 0.001 | [14] -0.028 | [12] -0.033 | [15] -0.088 | [6] 0 | [16] -0.177 | [7] -0.061 | [8] -0.021 | [17] 0.015 | [9] -0.039

AASDH (UniProt Q4L235)
inactive: [10] 0.141 | [2] 0.028 | [3] -0.018 | [11] 0.149 | [4] 0.189 | [5] -0.044 | [14] -0.019 | [12] 0.004 | [15] 0.011 | [6] -0.067 | [16] -0.035 | [13] 0.16 | [7] -0.014 | [8] -0.091 | [17] -0.036 | [9] -0.004
active: [1] -0.445

ACVR1 (UniProt Q04771)
inactive: [18] -0.104 | [1] -0.2 | [2] 0.16 | [3] -0.036 | [11] 0.065 | [4] -0.095 | [14] -0.111 | [6] -0.081 | [16] 0.047 | [13] -0.042 | [7] 0 | [8] -0.095 | [19] 0.029 | [17] -0.106 | [20] 0.122 | [9] -0.156
active: [12] 0.925

BRD8 isoform 2 (UniProt Q9H0E9)
active: [4] 0.432
inactive: [18] 0.036 | [1] 0.025 | [2] -0.105 | [3] -0.045 | [11] 0.219 | [5] -0.018 | [14] 0.087 | [12] -0.327 | [15] -0.06 | [6] 0.058 | [16] 0.012 | [13] -0.296 | [7] 0 | [8] -0.064 | [19] -0.015 | [17] -0.021 | [20] 0.028 | [9] 0.145
